MLLE-PAM2 inh: inhibitors of microRNA-mediated deadenylation, human PABP1 MLLE binding. inhibition, % at 20 µM. 0.36% of 360,000 active. P11940. GST-MLLE / FITC-PAM2 fluorescence polarization; in the data active means inhibition above about 35%, passing the limit was not always enough
PABP FP inh: PABP-poly(A) binding inhibition | calls only at 35 µM | P11940 | 1% of 290,000 active | PABP-poly(A) RNA binding, fluorescence polarization;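 further: calls also rest on retests at 20 µM and on dose response follow-up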
eIF4E-4G inh: blocks eIF4E binding to eIF4G; P63073+Q04637; TR-FRET eIF4E-eIF4GI(517-606) binding, 2 h; inhibition, % at 21.7 µM; 0.37% of 220,000 active;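 active means inhibition above about 30%, limit read from the data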
PERK inh: blocks human PERK kinase; CHO PERK-DD fusion, SEAP luminescence translation reporter; inhibition, % at 5.6 µM; 0.17% of 220,000 active; Q9NZJ5;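 active means inhibition above the mean inhibition of all tested compounds plus 3 SD, set separately per screening campaign, cut at about 2.9% in these data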;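 further: PERK kinase domain activated by AP20187 dimerizer at 100 nM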
eIF4H inh: inhibitors of RNA binding by human eIF4H | Q15056 | eIF4H fluorescence polarization binding assay | inhibition, % at 35 µM | 0.94% of 290,000 active | AID 2012;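 further: calls also rest on retests at 20 µM and on dose response follow-up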
Hits are given with their value; i = inactive; ? = inconclusive; nt = no result shown; + = active, no number; [ ] = remark or other dose. Shown are actives, neighbours in structure and some others; about 1.6% of the full set was active somewhere. Unless noted, how the calls were made is not given here.

SMILES	MLLE-PAM2 inh	PABP FP inh	eIF4E-4G inh	PERK inh	eIF4H inh
COc1ccc(CCCC(=O)N/N=C/c2ccc(C)cc2)cc1	i	i	i	i	i
CS(=O)(=O)N(CC(=O)NC1CC2CCC1C2)c1ccc(Oc2ccccc2)cc1 (centres undefined)	i	i	i	i	i
Cc1ccc(C)c(Nc2c([N+](=O)[O-])c(=O)oc3ccccc23)c1	i	i	i	i	i
COc1cccc(Nc2ncccc2C(=O)NCc2ccccc2)c1	i	+	i	i	84.8
COc1ccccc1N1CCN(S(=O)(=O)c2ccc(-n3cnnn3)cc2)CC1	i	i	nt	nt	71.1
COCC(C)n1c(SCC(=O)Nc2nccs2)nc2ccccc2c1=O (centres undefined)	44	nt	nt	nt	nt
CC(=O)Nc1ccc(S(=O)(=O)NCc2ccc3c(c2)cc(C)n3C)cc1	i	+	i	i	55
COc1cccc(C(=O)NC2=NCCS2)c1OC	40	i	i	i	i
CC(=O)C1C(c2ccc(C)cc2)c2c(noc2C)CC1(C)O (centres undefined)	i	i	i	i	i
COc1ccc(CN(C)C(=O)C2CCN(S(=O)(=O)c3cccs3)CC2)cc1F	i	nt	nt	nt	nt
Fc1ccc(-n2c(-c3ccco3)nc3nc4ccccc4nc32)cc1	i	+	i	i	86
CCN(CC)c1ccc(NC(=O)c2ccccc2OCC(=O)OC)cc1	i	i	i	i	i
COc1ccccc1NC(C)=[N+](C)CCNS(=O)(=O)c1ccc(Cl)cc1	i	+	nt	nt	i
Cc1cccnc1NC(=O)CN1C(=O)NC(C)(c2ccc3ccccc3c2)C1=O (centres undefined)	i	nt	nt	nt	nt
CC(=O)Nc1sc2c(c1C#N)CC(C)(C)NC2(C)C	i	i	i	i	i
COC(=O)C1=C(C)NC(=O)C1(Nc1nccs1)C(F)(F)F (centres undefined)	i	i	i	i	i
COc1cc(C2Nc3cccc4cccc(c34)N2)cc(OC)c1OC(C)=O	i	+	i	i	89.0
CCCCCC(=O)N1CC2(CC)CN(C(=O)CCCCC)CC(CC)(C1)C2=O	i	+	i	i	98.6
COc1ccc(C2CC(=O)Oc3c(C(CCN4CCCCC4)c4ccc(N(C)C)cc4)c(OC)cc(OC)c32)cc1 (centres undefined)	i	i	i	nt	i
Cc1ccc2nc(-c3cccc(S(=O)(=O)N(C)C)c3)cn2c1	i	i	nt	i	i
CC1(C)C2CCC1(CS(=O)(=O)N1CCC(C(=O)O)CC1)C(=O)C2 (centres undefined)	i	i	i	i	i
O=[N+]([O-])c1cc(C2Nc3cccc4cccc(c34)N2)ccc1Cl	i	i	i	i	i
CN1C(=O)c2ccccc2CC12c1ccccc1C(=O)N2C (centres undefined)	i	nt	nt	nt	nt
CCN(CC)S(=O)(=O)c1cccc(-c2cn3cc(C)ccc3n2)c1	i	i	i	i	56.6
Cc1ccc(NC(=S)Nc2ccccn2)cc1C	40.5	i	i	i	i
SMILES	MLLE-PAM2 inh	PABP FP inh	eIF4E-4G inh	PERK inh	eIF4H inh
COc1cc(/C=N/NC(=O)C(=O)NCc2ccco2)ccc1O	i	i	i	i	i
COc1cccc(CN(C)C(=O)c2ccc3nccnc3c2)c1	i	+	i	i	87.8
CN1CCN(c2ccccc2NC(=O)c2ccc(-c3cccc([N+](=O)[O-])c3)o2)CC1	i	i	i	i	i
O=C1CCCC(O)=C1N=Nc1ccc(C(=O)O)cc1	i	+	i	i	102
OC1(c2ccc(Br)cc2)CN(c2ccccc2)C2=[N+]1CCS2 (centres undefined)	37	i	i	i	i
CS(=O)(=O)N1CCN(c2ccc([N+](=O)[O-])c(NCc3ccccc3)c2)CC1	i	i	i	i	i
Cc1oc(-c2ccc(Cl)cc2)cc1-c1nn2c(-c3ccoc3C)nnc2s1	i	+	i	i	85.1
O=C(COC(=O)c1c(F)cccc1F)Nc1ccc2[nH]c(=O)[nH]c2c1	i	i	i	i	57.0
COc1ccc(-n2nnnc2SCC(=O)c2ccc3c(c2)OCCO3)c(OC)c1	i	i	i	4.0	i
O=C(CSc1nnc(-c2ccco2)o1)c1ccccc1Cl	i	i	i	i	i
CNC(=O)NC(=S)NC(=O)c1ccccc1Cl	i	i	i	i	i
Cc1cc(C)n2nc(SCc3cc(=O)oc4cc(O)ccc34)nc2n1	nt	+	i	i	?
O=C(CSc1nnc2c(n1)[nH]c1ccccc12)Nc1ccc2c(c1)OCO2	37.1	i	i	i	i
CCN1C=C(Cc2ccccc2C)C2=C(C1)C(c1ccccc1C)C(C#N)=C(N)O2 (centres undefined)	i	+	i	i	i
CC(=O)c1ccc(NC(=O)C2Cc3ccccc3CN2C(=O)c2ccccc2)cc1 (centres undefined)	i	i	i	i	i
COc1ccc(N2C(=O)CC(Sc3ccccc3C(=O)O)C2=O)c([N+](=O)[O-])c1 (centres undefined)	i	i	i	i	i
c1cncc(-c2nn3c(Cn4nnc5ccccc54)nnc3s2)c1	i	i	i	i	i
CC(=O)c1ccc(-n2c(-c3cc(-c4ccco4)[nH]n3)n[nH]c2=S)cc1	i	i	i	i	i
C=CCOC(=O)c1cc(-c2ccc(/C=C3\C(=O)NC(=O)C(C#N)=C3C)o2)ccc1Cl	i	+	60.3[fluorescence artefact?]	i	70.8
Cc1ccsc1C(=O)Nc1ccc(OCc2ccccc2)cc1	i	i	nt	nt	i
O=C(CSc1nnc(Cc2ccccc2)o1)N1CCCc2ccccc21	i	i	i	i	i
CCCCc1ccc(NC(=O)CC(C)(C)C)cc1	i	+	i	i	98.0
OC[C@@H]1CN(CCN2CCOCC2)C[C@H](n2cnc3c(Nc4ccccc4)ncnc32)O1	i	nt	nt	nt	nt
O=C(COC(=O)[C@@H]1CCCN1C(=O)c1cccs1)Nc1ccc(Br)cc1	i	nt	nt	nt	nt
O=C(N/N=C/c1ccc[nH]1)c1cc2ccccc2cc1O	i	i	nt	nt	76
SMILES	MLLE-PAM2 inh	PABP FP inh	eIF4E-4G inh	PERK inh	eIF4H inh
CN(C)CCNc1nc2sc3c(c2c(=O)n1-c1ccccc1)CCCCC3	i	i	79	i	i
O=C(NN1C(=O)/C(=C/C=C/c2ccco2)SC1=S)c1ccccc1O	i	+	35.9	i	94.3
COc1ccccc1NC(=O)CSC1=NCCN1	i	i	i	i	i
COC(=O)C1=C(C(=O)OC)SC(=C2C(=S)C(C)(C)N(C(=O)C3CC3)c3ccccc32)S1	40	i	i	i	i
O=C(O)c1ccccc1SC1CC(=O)N(c2ccc3c(c2)OCO3)C1=O (centres undefined)	38	i	i	i	i
Nc1c(NCc2ccccc2F)c(=O)[nH]c(=O)n1Cc1ccccc1	i	+	i	i	51
O=C(Nc1ccc(C(=O)N2CCCc3ccccc32)cc1)c1cccs1	i	i	nt	nt	i
O=C(CN1C(=O)S/C(=C\c2ccccc2)C1=O)NNC(=O)c1ccccc1O	i	+	i	i	7.4
Cc1cc(C)cc(OCC(=O)N2CCN(c3ncccn3)CC2)c1	i	nt	nt	nt	nt
Cc1ccc(CN2C(=O)C(C)Nc3ncnc(N4CCN(c5ccccn5)CC4)c32)cc1 (centres undefined)	i	nt	nt	nt	nt
CCOc1cc(C(=O)Nc2ccc3c4c(cccc24)C(=O)N3CC)cc(OCC)c1OCC	i	i	59	i	i
Cc1cc(C)n2nc(C(=O)NCc3ccccc3)cc2n1	i	i	30.1	i	i
CCC1(C)Cc2nc3sc(C(=O)O)c(N)c3cc2CO1 (centres undefined)	i	+	i	i	12.5
